# Measured values reported in PubChem BioAssay (NCI).
# The panel holds about 83,000 compounds, 20% with a hit somewhere; the sample as a whole holds those more often.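 Activity criterion: percent growth below 10, measured after cells in 96-well plates were exposed to a single compound concentration for 48 hours.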 Values without a mark were called inactive. Activity calls are given as the source filed them.
# Tests used:
# Experiment in all cases: NCI-60 one-dose screen, 48 h (100 = growth as untreated, 0 = no growth, -100 = all killed)
# Details in all cases: 10 µM unless noted
# NCI-H23 lung = test system: NCI-H23 lung
# NCI-H226 lung = test system: NCI-H226 lung
# NCI-H322M lung = test system: NCI-H322M lung
# HOP-62 NSCLC = test system: HOP-62 NSCLC
# NCI-H460 lung = test system: NCI-H460 lung
# HOP-92 NSCLC = test system: HOP-92 NSCLC
# NCI-H522 lung = test system: NCI-H522 lung
# A549/ATCC NSCLC = test system: A549/ATCC NSCLC
# 786-0 renal = test system: 786-0 renal
SMILES,growth (NCI-H23 lung),growth (NCI-H226 lung) [%],growth (NCI-H322M lung) [%],growth (HOP-62 NSCLC),growth (NCI-H460 lung),growth (HOP-92 NSCLC),growth (NCI-H522 lung),growth (A549/ATCC NSCLC),growth (786-0 renal)
COc1ccc(CN2C(=O)/C(=C\c3cc(OC)c(OC)c(OC)c3)c3ccccc32)cc1,-8.08% (active),11.8,19.6,-33% (active),-53% (active),0.884% (active),-54.1% (active),9.31% (active),1.15% (active)
O=S(=O)(NCCNc1cc(-c2c(-c3cccc(O)c3)nc3sccn23)ccn1)c1ccc(Cl)cc1,79.1%,62.4,86,103%,58.3%,74.7%,66.1%,57.6%,62.1%
C=C1c2c(C)nn(-c3ccc(S(N)(=O)=O)cc3)c2N(C)C23CC1C1(C)c4c(C)nn(-c5ccc(S(N)(=O)=O)cc5)c4N(C)C(C)(CC12)C3 (configuration not stated),51.4%,40.7,75.7,48.2%,12.4%,50.1%,44%,17.6%,41.9%
